# Experimental data reported in PubChem BioAssay (Tox21).
# Inconclusive results are not listed. A call without a number means that no potency is given here. A number with no mark means an inactive call. Activity calls are given as the source filed them. Unless noted, the call rests on the fitted dose curve; in most records, active means well fitted curve in the direction sought with a large enough effect in the repeat runs; inconclusive means weak or mixed curves; inactive means no such curve, though single readings can be large; an effect the other way counts as inactive or inconclusive.
# Experiments:
# [1] = target: Aryl hydrocarbon receptor (Homo sapiens) (UniProt P35869); assay: qHTS assay to identify small molecule that activate the aryl hydrocarbon receptor (AhR) signaling pathway (AID 743085); further: nearly all actives have a fitted effect of over 15% in size; further: potency means the concentration at half of the fitted maximal effect;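 on activation: HG2L7.5c1 human HepG2 liver cells with stably integrated DRE-driven firefly reporter; series mostly up to about 70 µM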
# How it was run: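 Cell line HG2L7.5c1 (human hepatoma, 20× DRE-luc). Plated, 5 h 37C, compound/DMSO added, 24 h 37C. CellTiter-Fluor 30 min 37C → fluorescence; then ONE-Glo 30 min RT → luminescence.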
# [2] = qHTS assay to identify small molecule that activate the aryl hydrocarbon receptor (AhR) signaling pathway - cell viability counter screen (AID 743086); further: nearly all actives have a fitted effect of over 45% in size; further: potency means the concentration at half of the fitted maximal effect;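 on viability change, negative = cytotoxic: HepG2 liver cells carrying the AhR DRE luciferase reporter; series mostly up to about 70 µM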
# How it was run: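 Cytotoxicity counter screen: CellTiter-Fluor signal (30 min, 37 C) in 4000 HepG2 cells/well carrying the DRE-luciferase reporter, following 24 h compound exposure at 37 C.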
# [3] = target: Peroxisome proliferator-activated receptor gamma (Homo sapiens) (UniProt P37231); assay: qHTS assay to identify small molecule agonists of the peroxisome proliferator-activated receptor gamma (PPARg) signaling pathway (AID 743094; active means well fitted activation curve with a large enough effect in the signal ratio in the repeat runs, not every such curve was filed as active; the % refers to the signal ratio)
# How it was run: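 Cell-based bla reporter, HEK293H background, PPARg-driven UAS. Pre-incubation 5 h, 37C, 5% CO2. Compound 17 h, 37C. Substrate 1 h RT; fluorescence.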
# [4] = qHTS assay to identify small molecule antagonists of the peroxisome proliferator-activated receptor gamma (PPARg) signaling pathway - cell viability counter screen (AID 743194); further: nearly all actives have a fitted effect of over 55% in size
# How it was run: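 Viability was measured as CellTiter-Glo luminescence in GeneBLAzer PPARg UAS-bla HEK293H cells. These cells had been exposed 17 h at 37 C to compounds together with rosiglitazone at 50 nM final, with the beta-lactamase readout taken in the same wells.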
# [5] = qHTS assay for small molecule agonists of the antioxidant response element (ARE) signaling pathway - cell viability counter screen (AID 743203; calls by dose curve; further: nearly all actives have a fitted effect of over 55% in size)
# How it was run: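 Measured in the same wells as the beta-lactamase ARE reporter, this read-out is CellTiter-Glo luminescence from HepG2 ARE-bla cells given compounds for 16 hrs.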
# [6] = qHTS assay for small molecule activators of the heat shock response signaling pathway - cell viability counter screen (AID 743209); further: nearly all actives have a fitted effect of over 50% in size
# How it was run: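 Same-well multiplex: after 2.5 h room-temperature incubation with LiveBLAzer B/G substrate and fluorescence reading, CellTiter-Glo reagent was added to HSE-bla HeLa cells that had received compound for 5 h at 37 C; luminescence read after 30 min.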
# [7] = qHTS assay for small molecule activators of the heat shock response signaling pathway (AID 743210; active means well fitted activation curve with a large enough effect in the signal ratio in the repeat runs, with a control signal flat, not every such curve was filed as active; the % refers to the signal ratio; further: series mostly up to about 63 µM)
# How it was run: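 Compound exposure lasted 5 h at 37 C in HeLa cells carrying a heat-shock-element-driven beta-lactamase reporter. Read-out: fluorescence intensity after 2.5 h room-temperature loading with LiveBLAzer B/G FRET substrate.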
# [8] = qHTS assay to identify small molecule agonists of the peroxisome proliferator-activated receptor delta (PPARd) signaling pathway - cell viability counter screen (AID 743211); further: nearly all actives have a fitted effect of over 55% in size
# How it was run: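 HEK293H PPARd-bla, 3000 cells/well; 5 h preincubation 37C/5% CO2; cpd in DMSO, 17 h 37C; B/G FRET substrate 2 h RT; CellTiter-Glo 30 min RT, luminescence.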
# [9] = target: Peroxisome proliferator-activated receptor delta (Homo sapiens) (UniProt Q03181); assay: qHTS assay to identify small molecule agonists of the peroxisome proliferator-activated receptor delta (PPARd) signaling pathway (AID 743212; calls by dose curve;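 further: HEK293H cells with PPARd UAS beta-lactamase reporter GeneBLAzer system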)
# How it was run: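 Beta-lactamase reporter readout: a ratiometric FRET signal from the LiveBLAzer substrate after 2 h at room temperature. Compound exposure at 37 °C in PPARδ-bla HEK293H cells driven by an upstream activator sequence.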
# [10] = qHTS assay to identify small molecule antagonists of the peroxisome proliferator-activated receptor delta (PPARd) signaling pathway - cell viability counter screen (AID 743213); further: nearly all actives have a fitted effect of over 50% in size
# How it was run: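 PPARd-bla HEK293H cells (3000/well) got compound plus 300 nM L165041 agonist for 17 h at 37 C. Viability in the same wells came from CellTiter-Glo luminescence after 30 min at room temperature.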
# [11] = target: Bile acid receptor (Homo sapiens) (UniProt Q96RI1); assay: qHTS assay to identify small molecule antagonists of the farnesoid-X-receptor (FXR) signaling pathway (AID 743217; active means well fitted inhibition curve with a large enough effect in the signal ratio in the repeat runs, not every such curve was filed as active; the % refers to the signal ratio; further: potency means the concentration at half of the fitted maximal effect)
# How it was run: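 FRET fluorescence after 2 h room-temperature LiveBLAzer loading gives the readout. Prior step: FXR-bla HEK 293T cells, seeded and incubated 5 h, received test compounds plus 50 uM final CDCA for 16 h at 37 °C.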
# [12] = qHTS assay to identify small molecule agonists of the farnesoid-X-receptor (FXR) signaling pathway - cell viability counter screen (AID 743218); further: nearly all actives have a fitted effect of over 45% in size
# How it was run: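 Readout: CellTiter-Glo luminescence, 30 min RT, multiplexed after the FXR-bla FRET reading. HEK 293T FXR-UAS-bla cells received compound 5 h post-plating and were incubated 16 h at 37 C.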
# [13] = target: Bile acid receptor (Homo sapiens) (UniProt Q96RI1); assay: qHTS assay to identify small molecule agonists of the farnesoid-X-receptor (FXR) signaling pathway (AID 743220; active means well fitted activation curve with a large enough effect in the signal ratio in the repeat runs, not every such curve was filed as active; the % refers to the signal ratio)
# How it was run: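 FXR-UAS-bla HEK 293T cells carrying a UAS-driven beta-lactamase reporter were plated for 5 h at 37C/5% CO2, then exposed to DMSO-dissolved Tox21 10K compounds for 16 h at 37C. A LiveBLAzer B/G FRET substrate was loaded for 2 h at room temperature before fluorescence reading.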
# [14] = qHTS assay to identify small molecule antagonists of the farnesoid-X-receptor (FXR) signaling pathway - cell viability counter screen (AID 743221; active means well fitted cell-killing curve with a large enough effect in the repeat runs, not every such curve was filed as active; further: nearly all actives have a fitted effect of over 50% in size)
# How it was run: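 Luminescence from CellTiter-Glo measures cytotoxicity in GeneBLAzer FXR-UAS-bla HEK 293T cells. Cells were exposed to compounds with 50 uM chenodeoxycholic acid (final) for 16 h at 37 C, in wells also used for the reporter readout.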
# [15] = target: Vitamin D3 receptor (Homo sapiens) (UniProt P11473); assay: qHTS assay to identify small molecule agonists of the vitamin D receptor (VDR) signaling pathway (AID 743222; calls by dose curve)
# How it was run: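 Following 4 h attachment at 37C, VDR-bla cells (2,000 per well) received DMSO-dissolved compounds or controls. After 16 h incubation, LiveBLAzer B/G FRET substrate was added and fluorescence read 2 h later at room temperature.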
# [16] = target: Vitamin D3 receptor (Homo sapiens) (UniProt P11473); assay: qHTS assay to identify small molecule antagonists of the vitamin D receptor (VDR) signaling pathway (AID 743223; active means well fitted inhibition curve with a large enough effect in the signal ratio in the repeat runs, not every such curve was filed as active; the % refers to the signal ratio)
# How it was run: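 Antagonist mode uses 1alpha,25-dihydroxyvitamin D3 at 3 nM final as stimulus. VDR-bla cells receive compounds in DMSO, incubate 16 h at 37C, then a beta-lactamase FRET substrate for 2 h at room temperature before fluorescence measurement.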
# [17] = qHTS assay to identify small molecule agonists of the vitamin D receptor (VDR) signaling pathway - cell viability counter screen (AID 743224); further: series mostly up to about 63 µM; nearly all actives have a fitted effect of over 50% in size
# How it was run: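 In parallel with the bla FRET readout, cytotoxicity toward VDR-bla cells after 16 h compound exposure was assessed by CellTiter-Glo, with luminescence recorded after a 30 min room-temperature incubation.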
# [18] = qHTS assay for small molecule agonists of the antioxidant response element (ARE) signaling pathway (AID 743202; active means well fitted activation curve with a large enough effect in the signal ratio in the repeat runs, not every such curve was filed as active; the % refers to the signal ratio; further: potency means the concentration at half of the fitted maximal effect)
# How it was run: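 After 16 hours of compound treatment at 37 C, HepG2 cells with a stably integrated ARE-driven beta-lactamase reporter were loaded 2 hours at room temperature with LiveBLAzer B/G FRET substrate and fluorescence intensity measured.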
# [19] = target: Peroxisome proliferator-activated receptor delta (Homo sapiens) (UniProt Q03181); assay: qHTS assay to identify small molecule antagonists of the peroxisome proliferator-activated receptor delta (PPARd) signaling pathway (AID 743215; active means well fitted inhibition curve with a large enough effect in the signal ratio in the repeat runs, not every such curve was filed as active; the % refers to the signal ratio;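 further: cells stimulated with agonist L165041 at 300 nM final during compound exposure; series mostly up to about 62 µM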)
# How it was run: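 Fluorescence from cleaved LiveBLAzer B/G FRET substrate (2 h, room temperature) reports PPARd-driven beta-lactamase in HEK293H UAS-bla cells. Cells had been treated 17 h at 37 C with compound plus 300 nM final L165041.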
# Chain of Bile acid receptor (Homo sapiens) (Q96RI1 whole entry, looked up): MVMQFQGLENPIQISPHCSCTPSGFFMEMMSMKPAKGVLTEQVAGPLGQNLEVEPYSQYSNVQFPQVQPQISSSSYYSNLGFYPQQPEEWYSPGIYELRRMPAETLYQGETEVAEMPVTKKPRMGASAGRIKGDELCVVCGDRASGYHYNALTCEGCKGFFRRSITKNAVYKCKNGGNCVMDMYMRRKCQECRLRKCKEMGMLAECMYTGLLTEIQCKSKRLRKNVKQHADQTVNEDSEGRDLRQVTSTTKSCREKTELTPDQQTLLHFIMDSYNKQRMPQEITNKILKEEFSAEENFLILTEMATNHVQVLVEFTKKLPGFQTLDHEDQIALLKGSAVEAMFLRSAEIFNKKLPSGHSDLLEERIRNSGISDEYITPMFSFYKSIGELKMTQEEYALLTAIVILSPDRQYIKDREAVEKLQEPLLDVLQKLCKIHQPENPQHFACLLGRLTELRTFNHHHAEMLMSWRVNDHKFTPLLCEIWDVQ
# Chain of Peroxisome proliferator-activated receptor gamma (Homo sapiens) (P37231 whole entry, looked up): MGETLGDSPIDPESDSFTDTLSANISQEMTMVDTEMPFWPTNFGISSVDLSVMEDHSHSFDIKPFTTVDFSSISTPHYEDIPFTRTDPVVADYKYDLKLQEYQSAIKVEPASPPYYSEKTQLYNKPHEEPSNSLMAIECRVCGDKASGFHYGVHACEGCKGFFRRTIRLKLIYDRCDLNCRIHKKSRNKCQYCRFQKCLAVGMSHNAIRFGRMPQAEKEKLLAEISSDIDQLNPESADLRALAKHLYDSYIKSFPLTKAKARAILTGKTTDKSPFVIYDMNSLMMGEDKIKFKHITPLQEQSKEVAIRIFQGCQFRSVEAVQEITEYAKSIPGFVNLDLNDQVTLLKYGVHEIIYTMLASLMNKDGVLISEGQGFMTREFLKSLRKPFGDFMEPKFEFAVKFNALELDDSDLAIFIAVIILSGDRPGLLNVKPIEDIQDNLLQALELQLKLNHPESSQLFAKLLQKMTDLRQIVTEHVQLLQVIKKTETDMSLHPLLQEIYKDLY
# Chain of Vitamin D3 receptor (Homo sapiens) (P11473 whole entry, looked up): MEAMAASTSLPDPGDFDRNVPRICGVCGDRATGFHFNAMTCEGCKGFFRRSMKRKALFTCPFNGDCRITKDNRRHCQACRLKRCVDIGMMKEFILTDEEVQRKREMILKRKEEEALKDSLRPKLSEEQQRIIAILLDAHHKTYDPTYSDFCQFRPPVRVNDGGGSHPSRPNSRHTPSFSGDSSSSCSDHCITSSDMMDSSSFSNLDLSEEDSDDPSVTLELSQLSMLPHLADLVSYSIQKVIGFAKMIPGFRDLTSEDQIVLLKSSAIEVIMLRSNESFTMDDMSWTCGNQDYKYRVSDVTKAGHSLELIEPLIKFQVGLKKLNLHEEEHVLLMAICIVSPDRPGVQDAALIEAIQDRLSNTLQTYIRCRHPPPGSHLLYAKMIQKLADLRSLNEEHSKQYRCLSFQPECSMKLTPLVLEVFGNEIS
# Chain of Peroxisome proliferator-activated receptor delta (Homo sapiens) (Q03181 whole entry, looked up): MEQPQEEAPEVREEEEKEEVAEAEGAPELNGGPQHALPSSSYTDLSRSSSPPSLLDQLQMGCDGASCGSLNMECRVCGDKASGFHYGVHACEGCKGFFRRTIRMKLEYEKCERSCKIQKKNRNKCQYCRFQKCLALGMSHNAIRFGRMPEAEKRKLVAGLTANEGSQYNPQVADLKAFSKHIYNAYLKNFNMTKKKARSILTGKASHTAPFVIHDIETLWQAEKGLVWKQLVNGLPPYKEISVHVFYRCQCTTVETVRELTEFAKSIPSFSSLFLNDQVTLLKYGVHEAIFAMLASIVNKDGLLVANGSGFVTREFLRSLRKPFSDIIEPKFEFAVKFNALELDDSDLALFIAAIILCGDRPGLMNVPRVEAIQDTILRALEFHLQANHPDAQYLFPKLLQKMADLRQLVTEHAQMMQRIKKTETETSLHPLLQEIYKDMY
# Chain of Aryl hydrocarbon receptor (Homo sapiens) (P35869 whole entry, looked up): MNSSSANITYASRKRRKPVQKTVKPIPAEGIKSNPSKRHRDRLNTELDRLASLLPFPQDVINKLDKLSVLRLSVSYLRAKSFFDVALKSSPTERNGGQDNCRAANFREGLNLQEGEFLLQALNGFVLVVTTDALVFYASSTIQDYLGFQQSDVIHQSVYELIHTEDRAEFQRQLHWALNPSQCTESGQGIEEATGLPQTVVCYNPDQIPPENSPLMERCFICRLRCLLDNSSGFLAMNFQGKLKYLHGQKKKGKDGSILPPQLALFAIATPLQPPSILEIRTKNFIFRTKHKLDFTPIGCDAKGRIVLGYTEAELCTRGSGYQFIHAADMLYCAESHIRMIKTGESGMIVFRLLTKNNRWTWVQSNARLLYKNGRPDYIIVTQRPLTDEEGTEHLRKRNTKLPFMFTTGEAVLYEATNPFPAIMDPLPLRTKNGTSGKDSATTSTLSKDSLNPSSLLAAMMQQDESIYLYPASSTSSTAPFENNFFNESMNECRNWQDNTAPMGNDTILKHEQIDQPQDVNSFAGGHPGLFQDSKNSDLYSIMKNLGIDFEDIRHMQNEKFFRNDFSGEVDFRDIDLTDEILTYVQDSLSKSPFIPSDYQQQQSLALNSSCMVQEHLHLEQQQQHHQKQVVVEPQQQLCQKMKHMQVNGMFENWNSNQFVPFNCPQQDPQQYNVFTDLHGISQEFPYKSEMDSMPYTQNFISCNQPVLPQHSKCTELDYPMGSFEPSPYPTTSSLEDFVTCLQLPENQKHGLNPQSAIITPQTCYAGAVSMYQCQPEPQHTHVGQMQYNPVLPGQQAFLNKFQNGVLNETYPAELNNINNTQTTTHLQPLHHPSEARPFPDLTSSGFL
smiles,measurement,setting,value
CC(=O)Oc1ccc2c(c1)CC[C@@H]1[C@@H]2CC[C@]2(C)[C@@H](O)CC[C@@H]12,Potency,[1],inactive
same,Potency,[2],inactive
same,Potency,[3],inactive
same,Potency,[4],inactive
same,Potency,[5],inactive
same,Potency,[6],inactive
same,Potency,[7],inactive
same,Potency,[8],inactive
same,Potency,[9],inactive
same,Potency,[10],inactive
same,Potency,[11],29.8 µM (active)
same,Potency,[12],inactive
same,Potency,[13],inactive
same,Potency,[14],inactive
same,outcome,[15],inactive
same,outcome,[16],inactive
same,Potency,[17],inactive
CCCCC(CC)C(=O)OCCOCCOCCOCCOC(=O)C(CC)CCCC (centres undefined),Potency,[1],inactive
same,Potency,[2],inactive
same,Potency,[3],inactive
same,Potency,[4],inactive
same,Potency,[18],inactive
same,Potency,[5],inactive
same,Potency,[6],inactive
same,Potency,[8],inactive
same,Potency,[9],inactive
same,Potency,[10],inactive
same,Potency,[11],inactive
same,Potency,[13],inactive
same,Potency,[14],inactive
same,outcome,[15],inactive
same,outcome,[16],inactive
same,Potency,[17],inactive
CN(C)C(=O)Nc1ccc(Oc2ccc(Cl)cc2)cc1,Potency,[1],inactive
same,Potency,[2],inactive
same,Potency,[3],inactive
same,Potency,[4],inactive
same,Potency,[18],19.3 µM (active)
same,Potency,[6],inactive
same,Potency,[7],inactive
same,Potency,[8],inactive
same,Potency,[10],inactive
same,Potency,[12],inactive
same,Potency,[14],inactive
same,outcome,[15],inactive
same,outcome,[16],inactive
same,Potency,[17],inactive
CC(=O)OCC(=O)[C@@]12OC(C)(C)O[C@@H]1C[C@H]1[C@@H]3C[C@H](F)C4=CC(=O)C=C[C@]4(C)[C@@]3(F)[C@@H](O)C[C@@]12C,Potency,[1],inactive
same,Potency,[2],inactive
same,Potency,[3],inactive
same,Potency,[4],inactive
same,Potency,[18],inactive
same,Potency,[5],inactive
same,Potency,[6],inactive
same,Potency,[8],inactive
same,Potency,[9],inactive
same,Potency,[10],inactive
same,Potency,[12],inactive
same,Potency,[14],inactive
same,outcome,[15],inactive
same,Potency,[17],inactive
N#C/C(=C1\SCC(c2ccccc2Cl)S1)n1ccnc1 (centres undefined),Potency,[1],7.5 µM (active)
same,Potency,[2],inactive
same,Potency,[3],inactive
same,Potency,[4],inactive
same,Potency,[18],inactive
same,Potency,[5],inactive
same,Potency,[6],inactive
same,Potency,[8],inactive
same,Potency,[10],inactive
same,Potency,[19],inactive
same,Potency,[12],inactive
same,Potency,[14],inactive
same,Potency,[17],inactive
CNC(=O)N(c1ccccc1)c1ccccc1,Potency,[1],inactive
same,Potency,[2],inactive
same,Potency,[3],inactive
same,Potency,[4],inactive
same,Potency,[5],inactive
same,Potency,[6],inactive
same,Potency,[7],inactive
same,Potency,[8],inactive
same,Potency,[10],inactive
same,Potency,[12],inactive
same,Potency,[14],inactive
same,Potency,[17],inactive
C/C=C/C=C/CCCCCCCO,Potency,[1],inactive
same,Potency,[2],inactive
same,Potency,[3],inactive
same,Potency,[4],inactive
same,Potency,[8],inactive
same,Potency,[9],inactive
same,Potency,[11],inactive
same,Potency,[12],inactive
same,Potency,[13],inactive
same,Potency,[14],inactive
same,Potency,[17],inactive
CCc1nn(CCCN2CCN(c3cccc(Cl)c3)CC2)c(=O)n1CCOc1ccccc1,Potency,[1],inactive
same,Potency,[2],23.7 µM (active)
same,Potency,[3],inactive
same,Potency,[4],inactive
same,Potency,[6],inactive
same,Potency,[7],inactive
same,Potency,[10],inactive
same,Potency,[19],inactive
same,Potency,[12],inactive
same,Potency,[14],inactive
same,Potency,[17],inactive
CC1CN(c2cc3c(cc2F)c(=O)c(C(=O)O)cn3-c2ccc(F)cc2F)CCN1 (centres undefined),Potency,[1],inactive
same,Potency,[2],inactive
same,Potency,[3],inactive
same,"activity change, negative = cytotoxicity",[4],5.03% [at 5.95 µM]
same,activation,[18],0.815% [at 8.36 µM]
same,"viability change, negative = cytotoxic",[5],-0.948% [at 8.36 µM]
same,"activity change, negative = cytotoxicity",[6],-28.5% [at 5.95 µM]
same,"activity change, negative = cytotoxicity",[8],-0.433% [at 5.95 µM]
same,activation,[9],3.73% [at 5.95 µM]
same,"viability change, negative = cytotoxic",[10],12.1% [at 6.26 µM]
same,"ratio activity, negative = inhibition",[19],1.55% [at 6.26 µM]
same,"viability change, negative = cytotoxic",[12],19.1% [at 5.95 µM]
same,"activity change, negative = cytotoxicity",[14],-0.0684% [at 5.95 µM]
same,activation,[15],5.04% [at 6.01 µM]
same,"activity change, negative = inhibition",[16],0.481% [at 6.95 µM]
same,"activity change, negative = cytotoxicity",[17],-0.741% [at 5.95 µM]
